Measured values published in PubChem BioAssay (Tox21).
Inconclusive results are not listed. Activity calls are given as the source filed them. Unless noted, the call rests on the fitted dose curve.

Key:
[1] = qHTS assay to identify small molecule antagonists of the estrogen related receptor signaling pathway with the pleiotropic PPARgamma coactivator (PGC) from Tox21 10K library - cell viability counter screen (AID 1224840; active means well fitted cell-killing curve with a large enough effect in the repeat runs, not every such curve was filed as active; further: nearly all actives have a fitted effect of over 40% in size)
In short: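 Readout: fluorescence intensity from CellTiter-Fluor after 30 min at 37 C/5% CO2. Preceded by 17.5 h treatment of PGC/ERR cells with DMSO-dissolved compounds, added 6 h post-seeding.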

[2] = molecular target: Thyrotropin receptor (Homo sapiens) (UniProt P16473); test: qHTS assay to identify small molecule agonists of the thyroid stimulating hormone receptor (TSHR) signaling pathway (AID 1224843); further: nearly all actives have a fitted effect of over 45% in size
In short: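 A cell-based cAMP HTRF format was run in TSHR-transfected HEK293 cells, 800 per well. Treatment: 30 min, room temperature. Detection: 1 h with labelled cAMP and anti-cAMP cryptate. Concentration-response over 15 points, three replicates.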

[3] = qHTS assay to identify small molecule agonists of the hypoxia (HIF-1) signaling pathway - cell viability counter screen (AID 1224844); further: nearly all actives have a fitted effect of over 50% in size
In short: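 In this counter screen, HRE-bla ME-180 cell viability after 17 hrs of compound exposure at 37C was read by CellTiter-Glo luminescence, multiplexed with the beta-lactamase reporter measurement.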

[4] = qHTS assay to identify small molecule agonists of H2AX (AID 1224845; active means well fitted activation curve with a large enough effect in the signal ratio in the repeat runs, not every such curve was filed as active; the % refers to the signal ratio)
In short: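 Phospho-H2AX Ser139 measured by HTRF (ex 320 nm; em 665 and 620 nm) after 24 hr antibody incubation. Compounds, 15 concentrations, 0.76% DMSO, were applied to CHO-K1 cells for 3hr at 37C before lysis.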

[5] = qHTS assay to identify small molecule agonists of the hypoxia (HIF-1) signaling pathway (AID 1224846; active means well fitted activation curve with a large enough effect in the signal ratio in the repeat runs, not every such curve was filed as active; the % refers to the signal ratio)
In short: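 ME-180 HRE-bla reporter cells; compounds in DMSO, 17 h at 37C; read-out beta-lactamase via CCF4-AM FRET.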

[6] = qHTS assay to identify small molecule agonists of H2AX - cell viability counter screen (AID 1224847); further: top concentration of the series differs between compounds; nearly all actives have a fitted effect of over 30% in size
In short: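 Cytotoxicity counter screen in wild-type CHO-K1 cells: a 3 hr compound treatment at 37C across 15 concentrations, followed by CellTiter-Glo luminescence to gauge viable cells.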
On the % scale 0 is the no-effect control and ±100 the full control effect.

Chain of Thyrotropin receptor (Homo sapiens) (P16473 whole entry, looked up): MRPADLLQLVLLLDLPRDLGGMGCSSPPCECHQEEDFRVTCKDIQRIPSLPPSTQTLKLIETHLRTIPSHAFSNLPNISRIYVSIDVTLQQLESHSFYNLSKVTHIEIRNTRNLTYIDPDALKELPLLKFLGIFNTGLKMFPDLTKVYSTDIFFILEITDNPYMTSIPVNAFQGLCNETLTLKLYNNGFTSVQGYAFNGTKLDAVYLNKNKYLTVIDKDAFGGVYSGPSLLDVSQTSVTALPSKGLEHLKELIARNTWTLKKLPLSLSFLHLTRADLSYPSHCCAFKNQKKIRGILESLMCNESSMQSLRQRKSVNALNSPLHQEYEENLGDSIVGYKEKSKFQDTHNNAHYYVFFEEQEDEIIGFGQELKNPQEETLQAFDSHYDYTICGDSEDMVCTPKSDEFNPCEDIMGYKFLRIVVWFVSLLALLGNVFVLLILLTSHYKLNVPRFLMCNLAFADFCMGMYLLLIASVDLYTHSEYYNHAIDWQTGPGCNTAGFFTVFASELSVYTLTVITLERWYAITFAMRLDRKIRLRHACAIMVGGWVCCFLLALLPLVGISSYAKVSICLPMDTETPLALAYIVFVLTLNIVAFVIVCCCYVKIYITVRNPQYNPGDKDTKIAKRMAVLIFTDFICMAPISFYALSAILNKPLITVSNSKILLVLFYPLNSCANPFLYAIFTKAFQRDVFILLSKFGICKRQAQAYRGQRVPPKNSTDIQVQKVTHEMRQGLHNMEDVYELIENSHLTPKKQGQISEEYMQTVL

OCCCCCCCl
inactive: outcome [1] | outcome [2] | outcome [3] | outcome [4] | outcome [5] | Potency [6]

CCCCCCCCCCCCCC(=O)OC
inactive: outcome [1] | outcome [2] | outcome [3] | outcome [4] | outcome [5] | Potency [6]

O=C(c1ccc2c(c1)C(=O)OC2=O)c1ccc2c(c1)C(=O)OC2=O
inactive: outcome [1] | outcome [2] | outcome [3] | outcome [4] | outcome [5] | Potency [6]

O=C(O)c1c(Cl)ccc(Cl)c1Cl
inactive: outcome [1] | outcome [2] | outcome [3] | outcome [4] | outcome [5] | Potency [6]

CCOC(=O)OCC/C(SC(=O)OCC)=C(\C)N(C=O)Cc1cnc(C)nc1N
inactive: outcome [1] | outcome [2] | outcome [3] | outcome [4] | outcome [5] | Potency [6]

CCCCCC(=O)OCC
inactive: outcome [1] | outcome [2] | outcome [3] | outcome [4] | outcome [5] | Potency [6]

O=C(O)C(=O)Nc1cccc(-c2nn[nH]n2)c1
inactive: outcome [1] | outcome [2] | outcome [3] | outcome [4] | outcome [5] | Potency [6]

CCCCC/C=C/CC(=O)OC
inactive: outcome [1] | outcome [2] | outcome [3] | outcome [4] | outcome [5] | Potency [6]

C=C[Si](C)(C)O[Si](C)(C)C=C
inactive: outcome [1] | outcome [2] | outcome [3] | outcome [4] | outcome [5] | Potency [6]

C=CCOc1cc(Cl)ccc1C(=O)NCCN(CC)CC
inactive: outcome [1] | outcome [2] | outcome [3] | outcome [4] | outcome [5] | Potency [6]

CCN(CCC#N)c1ccccc1
inactive: outcome [1] | outcome [2] | outcome [3] | outcome [4] | outcome [5] | Potency [6]

CCOC(=O)CCc1ccccc1
inactive: outcome [1] | outcome [2] | outcome [3] | outcome [4] | outcome [5] | Potency [6]

NC(Cc1c[nH]c2ccccc12)C(=O)O (stereo not given)
inactive: outcome [1] | outcome [2] | outcome [3] | outcome [4] | outcome [5] | Potency [6]

CCCCCCCCCCCCC
inactive: outcome [1] | outcome [2] | outcome [3] | outcome [4] | outcome [5] | Potency [6]

O=C1CC[C@H](C(=O)N2CCCCC2)N1
inactive: outcome [1] | outcome [2] | outcome [3] | outcome [4] | outcome [5] | Potency [6]

CNC(=O)NC
inactive: outcome [1] | outcome [2] | outcome [3] | outcome [4] | outcome [5] | Potency [6]

C=CCCCCCCCCCCC
inactive: viability change, negative = cytotoxic [1] 1.26% [at 8.39 µM] | activation [2] -0.0254% [at 8.39 µM] | activity change, negative = cytotoxicity [3] 2.72% [at 6.97 µM] | activation (H2AX phosphorylation) [4] -0.58% [at 14 µM] | activation [5] -0.397% [at 7.01 µM] | activity change, negative = cytotoxicity [6] 3.67% [at 14 µM]

CO[Si](CCCS)(OC)OC
inactive: outcome [1] | outcome [2] | outcome [3] | outcome [4] | outcome [5] | Potency [6]

CCCC(C)CC (stereo not given)
inactive: outcome [1] | outcome [2] | outcome [3] | outcome [4] | outcome [5] | Potency [6]

Cc1nc([N+](=O)[O-])cn1-c1ccc([N+](=O)[O-])cc1
inactive: outcome [1] | outcome [2] | outcome [3] | outcome [4] | outcome [5] | Potency [6]

Cc1cccc(C(=O)O)c1[N+](=O)[O-]
inactive: outcome [1] | outcome [2] | outcome [3] | outcome [4] | outcome [5] | Potency [6]

O=C1OC(=O)c2cc(Oc3ccc4c(c3)C(=O)OC4=O)ccc21
inactive: outcome [1] | outcome [2] | outcome [3] | outcome [4] | outcome [5] | Potency [6]

NS(=O)(=O)c1ccc(Cl)c(S(N)(=O)=O)c1
inactive: outcome [1] | outcome [2] | outcome [3] | outcome [4] | outcome [5] | Potency [6]

C=C(C)C(=O)OC1CC(C)CC(C)(C)C1 (stereo not given)
inactive: outcome [1] | outcome [2] | outcome [3] | outcome [4] | outcome [5] | Potency [6]

CC1(N)CCC(C(C)(C)N)CC1 (stereo not given)
inactive: outcome [1] | outcome [2] | outcome [3] | outcome [4] | outcome [5] | Potency [6]

Nc1c(NC/C=C\COc2cc(CN3CCCCC3)ccn2)c(=O)c1=O
inactive: viability change, negative = cytotoxic [1] 8.26% [at 19 µM] | activation [2] 2.1% [at 19 µM] | activity change, negative = cytotoxicity [3] 1.18% [at 15.8 µM] | activation (H2AX phosphorylation) [4] -1.81% [at 31.6 µM] | activation [5] 0.659% [at 15.8 µM] | activity change, negative = cytotoxicity [6] 2.48% [at 31.6 µM]

O=C1NC2NC(=O)NC2N1 (stereo not given)
inactive: outcome [1] | outcome [2] | outcome [3] | outcome [4] | outcome [5] | Potency [6]

O=c1cc(O)c(Cl)c[nH]1
inactive: outcome [1] | outcome [2] | outcome [3] | outcome [4] | outcome [5] | Potency [6]

CCCCC[Si](OCC)(OCC)OCC
inactive: outcome [1] | outcome [2] | outcome [3] | outcome [4] | outcome [5] | Potency [6]

N#CCCOCCOCCC#N
inactive: outcome [1] | outcome [2] | outcome [3] | outcome [4] | outcome [5] | Potency [6]

CCOC(=O)CC(CC(=O)OCC)(OC(C)=O)C(=O)OCC
inactive: outcome [1] | outcome [3] | outcome [4] | outcome [5] | Potency [6]
